DT40 TDP1 no CPT: qHTS for Inhibitors of human tyrosyl-DNA phosphodiesterase 1 (TDP1): qHTS in cells in absence of CPT | DT40 Tdp1-/- hTDP1 cells, no CPT, ATP luminescence, 48 h | Potency, µM (highest dose often 46.2 µM), actives largely listed as inhibitors | 15% of 420,000 active | AID 686978, 2013; also: nearly all actives have a fitted effect of over 55% in size
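Luminescent ATP content (CellTiter-Glo) served as the growth readout. Knockout chicken DT40 cells expressing human TDP1 were exposed to compounds without camptothecin for a minimum 48 hr at 37 °C.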
IL1B secr inh: inflammasome signaling inhibition, IL-1 beta readout. THP-1 LPS/ATP IL-1B secretion, AlphaLISA, 16 h; active compounds read low. 4.7% of 360,000 active. activity change, % at 57.5 µM; in the data active = activity change below about -50%; inconclusive = mostly about -30% to -49%
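Secreted IL-1B measured by AlphaLISA bead assay after 16 h compound exposure of THP-1 cells; compounds (final up to 57.5 uM) added 1 h before LPS (250 ng/mL) and ATP (1.25 mM) stimulation; lower signal means less secretion.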
HT1080 IDH1KD tx: kills HT-1080 cells with IDH1 knockdown | HT-1080 IDH1 knockdown viability, ATP luminescence, 48 h | Potency, µM (series often up to 46.1 µM), usual class: cytotoxic | 2% of 360,000 active | AID 686971
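IDH1KD HT-1080 cells, 750/well, RPMI + 5% FBS; compound pinned after 2 h settling; 48 h, 37 °C; CellTiter-Glo luminescence; % activity normalised to DMSO and no-cell wells; curves fitted, classed by r2 and efficacy.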
HT1080-NT tox: kills 2HG-producing HT-1080-NT fibrosarcoma cells. HT-1080-NT fibrosarcoma viability, CellTiter-Glo ATP luminescence, 48 h. Potency, µM (highest dose often 46.1 µM), actives largely listed as cytotoxic. 1.6% of 360,000 active. AID 686970;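 also: NT is the 2HG producing partner of a matched IDH1 knockdown line; nearly all actives have a fitted effect of over 55% in size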
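750 cells/well, RPMI + 5% FBS; 2 h settle, compound pin-transfer, 48 h at 37 degrees C. CellTiter-Glo 10 min RT, luminescence. Normalized to DMSO and media-only wells.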
TDP1 cell CPT: growth inhibition of DT40 Tdp1-/-;hTDP1 cells with camptothecin (screen for TDP1 inhibitors) | chicken DT40 Tdp1-/-;hTDP1 cells + 20 nM CPT, ATP luminescence, 48 h | Potency, µM (doses to about 46.2 µM), most hits filed as inhibitors | 12% of 420,000 active; also: nearly all actives have a fitted effect of over 55% in size
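Chicken DT40 Tdp1-/- cells stably complemented with human TDP1 were seeded at 400 cells/well in medium containing 20 nM camptothecin, exposed to pin-transferred compounds, and grown at 37 °C for at least 48 hr. Viability was read as ATP luminescence.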
A number is an active result; n = inactive; u = inconclusive; x = no result given; [ ] = remark or other dose. Hits are enriched below; roughly 19% of the tested compounds scored in any of these assays. Unless noted, calls follow the shape of the dose curve; as a rule, active = well fitted curve in the direction sought with a large enough effect; inconclusive = small, poorly fitted or top-dose-only effect, or another doubt; inactive = no such curve, though single readings can be large; an effect the other way counts as inactive or inconclusive.

SMILES	DT40 TDP1 no CPT	IL1B secr inh	HT1080 IDH1KD tx	HT1080-NT tox	TDP1 cell CPT
O=C(c1ccccc1)N(Cc1nc2ccccc2c(=O)[nH]1)C1CCCCC1	u	n	n	n	u
COc1ccc(CNC(=O)C2CC(C)=C(C)CC2C(=O)O)cc1 (centres undefined)	9.2µM	n	n	n	9.2µM
CNc1cccc(-c2c(OC)cccc2OC)n1	u	n	n	n	u
CC1CC(C)CN(C(=O)CSc2nc(N)cc(=O)[nH]2)C1 (centres undefined)	n	u	n	n	n
CCC(Oc1ccccc1)C(=O)Nc1cccc(OCc2cc(=O)n3cccc(C)c3n2)c1 (centres undefined)	16.4µM	x	x	x	23.1µM
COc1cc(C(CCN2CCCC(C)C2)c2c(OC)cc(OC)c3c2OC(=O)CC3c2ccc(N(C)C)cc2)cc(OC)c1OC (centres undefined)	u	-111	n	n	u
O=C(CC[C@H]1O[C@@H](n2cnc3c(NC(=O)c4ccccc4)ncnc32)[C@H](O)[C@@H]1O)NCC1CCN(Cc2ccccc2)CC1	n	n	n	u	n
O=C(COc1cccc(C(F)(F)F)c1)NNC(=O)c1ccc(=O)[nH]c1	n	n	n	n	n
Cc1cn2c(=O)cc(COC(=O)COc3ccc(C)c(C)c3)nc2s1	n	x	x	x	n
Cc1ccc(NC(=O)Cn2c(=O)oc3cc(S(=O)(=O)N4CCCCC4)ccc32)c(C)c1	8.2µM	x	x	x	6.5µM
CCOc1cc(C2NC(=O)NC(C)=C2C(=O)NCc2ccccc2)c(Cl)cc1O (centres undefined)	n	n	n	n[9.24 µM]	n
Cn1cnnc1SCC(=O)NC1CCCN(Cc2ccccc2F)C1 (centres undefined)	n	n	n	n	n
CCC(=O)N[C@@H]1c2ccccc2C2(CCN(Cc3[nH]c4c(Cl)cccc4c3C)CC2)[C@H]1OC	n	x	x	x	n
Cc1cccc(NC(=O)c2cc[n+]([O-])cc2)c1C	n	n	n	n	n
COCC(C)n1c(SCC(=O)Nc2sccc2C(N)=O)nc2ccccc2c1=O (centres undefined)	7.3µM	n	n	n	21µM
Cc1nc2ccc(NC(=O)c3cccc(C(F)(F)F)c3)cc2o1	u	u	n	n	23µM
CCCCN(CC)CCNC(=O)c1cc2c(=O)[nH]c3ccc(C)cc3c2s1	u	-100	18µM	16µM	u
CCN1CCN(c2ccc(NC(=O)c3ccc4c(c3)[nH]c(=O)n4Cc3ccc(OC)cc3)cc2)CC1	u	n	n	n	23.1µM
Cc1sc(NC(=O)CSc2nnc(N)s2)c(C#N)c1C	n	n	n	n	n
COc1cc(/C=N/NC(=O)c2cccc3ccccc23)cc(OC)c1O	u	n	n	n	4.6µM
Cc1cccc(CN2C3=NCCCN3c3ccccc32)c1	15µM	n	u	u	21µM
Cc1cccc(CN2CCCC(C(=O)Nc3ccccc3Oc3cccnc3)C2)c1 (centres undefined)	u	-56	n	n	u
CN(C)CCCN(C(=O)c1ccc(S(=O)(=O)N2CCc3ccccc3C2)cc1)c1nc2c(F)cccc2s1	u	-51.1	n	n	u
S=c1[nH]c2ccccc2n1CCOc1ccccc1	n	n	n	n	n
COc1ccc(CCC(=O)NCc2ccc3c(c2)CCN3C(=O)c2ccc(Cl)cc2)cc1	u	x	x	x	n
SMILES	DT40 TDP1 no CPT	IL1B secr inh	HT1080 IDH1KD tx	HT1080-NT tox	TDP1 cell CPT
Cc1ccc(/C=C2\SC(N3CCN(C(c4ccccc4)c4ccccc4)CC3)=NC2=O)o1	11.6µM	u	n	n	14.6µM
CCCCNC(=O)CSc1nc2n[nH]c(C)c2c(=N)n1-c1ccccc1CC	10.3µM	x	x	x	14.6µM
O=S(=O)(NCc1ccc2c(c1)OCO2)c1ccc(F)c(F)c1	n	n	n	n	n
C[C@H](NC(=O)c1nc[nH]c1C(=O)N[C@@H](C)C(=O)OCc1ccccc1)C(=O)OCc1ccccc1	n	n	n	n	n
Nc1ccc(Nc2nc(-c3cc4ccccc4oc3=O)cs2)cc1	8.2µM	-90	n	n	18µM
Cn1nc(-c2ccccc2F)c2cc(C(=O)N3CCN(C(=O)c4ccco4)CC3)sc21	u	n	n	n	29µM
COc1cc(/C=C/C(=O)OCC(=O)N2CCC(C)CC2)ccc1O	n	n	n	n	n
